CYP2C19 inhib: blockers of cytochrome P450 2C19 activity – biochemical, luminescence, ADME assay, primary screen | inhibition, % at 5 µM | hit rate 21% among 96,000 | AID 778, 2007 | CYP2C19 Supersomes, luciferin-H EGE luminescence, 30 min;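 active = CYP2C19 inhibition above a set limit at 5 µM in the primary screen, cut at about 50% in these data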
Target sequence (P33261 whole entry, looked up): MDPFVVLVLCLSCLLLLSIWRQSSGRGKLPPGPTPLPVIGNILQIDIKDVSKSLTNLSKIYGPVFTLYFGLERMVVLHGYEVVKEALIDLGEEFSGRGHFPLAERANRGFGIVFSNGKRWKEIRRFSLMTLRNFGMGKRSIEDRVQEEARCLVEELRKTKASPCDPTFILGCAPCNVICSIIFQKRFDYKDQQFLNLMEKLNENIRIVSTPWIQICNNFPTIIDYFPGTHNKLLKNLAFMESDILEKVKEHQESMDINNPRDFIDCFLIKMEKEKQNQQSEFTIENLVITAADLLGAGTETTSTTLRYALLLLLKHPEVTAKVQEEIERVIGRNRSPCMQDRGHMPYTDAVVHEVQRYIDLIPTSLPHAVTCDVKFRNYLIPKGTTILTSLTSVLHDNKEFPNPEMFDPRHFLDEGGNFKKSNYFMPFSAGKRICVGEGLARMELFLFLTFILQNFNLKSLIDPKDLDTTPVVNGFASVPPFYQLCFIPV
Mac1 fbg enh: enhancers of CD11b/CD18 adhesion to fibrinogen, primary screen, K562 cells, luminescence. Integrin beta-2 (Homo sapiens) + Integrin alpha-M (Homo sapiens), P05107+P11215. ATPlite luminescence. activation, % at 10 µM. hit rate 0.07% among 93,000. AID 1499, 2009;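 active = 10 µM primary screen giving 50% or more activity, confirmed by 40% or more on retest at that dose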
CYP2C9 inh: blockers of cytochrome P450 2C9 activity – biochemical, luminescence, ADME assay, primary screen; hit rate 20% among 96,000; inhibition, % at 5 µM; CYP2C9 Supersomes, luciferin-H conversion; AID 777, 2007; P11712;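 active = blocking of liver enzyme CYP2C9 beyond about 50% at 5 µM, limit read from the data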
CYP2C19 act: human CYP2C19 activators, primary screen, biochemical, luminescence; recombinant CYP2C19, luciferin-H EGE luminescence; hits give high values; 0 = fully inhibited enzyme, 1 = untreated enzyme; activation factor at 5 µM; 96,000 tested, under 10 active; AID 1025, 2008;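 active = activation factor of at least 2 at 5 µM in the primary screen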
CYP2C9 act: human CYP2C9 activators, primary screen, biochemical, luminescence; Cytochrome P450 2C9 (Homo sapiens), P11712; recombinant CYP2C9, luciferin-H conversion; hits give high values; factor 1 = untreated enzyme, 0 = blocked; activation factor at 5 µM; hit rate 1.4% among 96,000; AID 1024, 2008;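 active = activation factor of 2 or more for CYP2C9 at a 5 µM dose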
CD11b adhes inh: inhibitors of CD11b/CD18 adhesion to fibrinogen, primary screen, K562 cells, luminescence; ATPlite luminescence; Mn2+ added to activate the integrin; hit rate 0.54% among 93,000; inhibition, % at 10 µM;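 active = primary inhibition of 50% or more at 10 µM, then 40% or more on retest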
Of the large screens only hits and unclear results are named; the others gave an inactive call. This is a sample that favours compounds with a hit; in the whole collection about 28% have one here.

CCn1cnc2cc(NCc3nc4ccccc4n3C)ccc21	CYP2C19 inhib 93
O=C(Oc1ccc(-c2cnc3ccccc3n2)cc1)c1ccc(Br)o1	CYP2C19 inhib 58
CSc1nc2sc3c(c2c(=O)n1C)CCC(C)C3 (stereo unspecified)	none (no result: Mac1 fbg enh, CD11b adhes inh)
CCOc1ccc2nc(NC(=O)CCC(=O)c3cccs3)sc2c1	none
O=C(NCc1cccs1)C1CCCN(S(=O)(=O)c2cccs2)C1 (stereo unspecified)	CYP2C9 inh 72
CCCCN(CC)C(=O)CSc1nc2ccccc2c(=O)n1CC1COc2ccccc2O1 (stereo unspecified)	CYP2C9 inh 74
CCS(=O)(=O)N1CCN(c2ccc(Cl)cc2[N+](=O)[O-])CC1	none (no result: CYP2C19 inhib, CYP2C9 inh, CYP2C19 act, CYP2C9 act)
O=C(Nc1nsc(-c2ccccc2)n1)c1cccs1	CYP2C9 inh 75
CCCC/S(CC1CC1(Cl)Cl)=N\S(=O)(=O)c1ccc(C)cc1 (stereo unspecified)	none
CN1CCCCCC1=NC1=C(C#N)CCCC1	none
CCOC(=O)c1c(-c2ccc(C)o2)csc1NC(=O)CSc1ncn[nH]1	CYP2C19 inhib 61, CYP2C9 inh 85
CCOC(=O)Cc1csc(NC(=O)CCCN2C(=O)c3ccccc3C2=O)n1	CYP2C9 inh 52.8
COc1cc(C2NC(C(=O)O)CS2)ccc1OCc1ccccc1C#N (stereo unspecified)	CYP2C19 inhib 59
CCCCN(C(=O)NC(=O)Nc1ccccc1C)S(C)(=O)=O	CYP2C9 inh 53 (no result: Mac1 fbg enh, CD11b adhes inh)
COc1ccc(OCc2nn3c(-c4cccc(OC)c4)nnc3s2)cc1	CYP2C19 inhib 51
Cc1ccc(NS(C)(=O)=O)c(C(=O)c2ccccc2)c1	CYP2C19 inhib 70
Cc1cccc(OCC(=O)Nc2nc3ccc([N+](=O)[O-])cc3s2)c1	CYP2C19 inhib 70, CYP2C9 inh 91
Cc1cccc(NC(=S)N/N=C/c2cccc([N+](=O)[O-])c2)c1	none
c1ccc2[nH]c(CN3CCN(c4ncnc5c4oc4ccccc45)CC3)nc2c1	CYP2C9 inh 55
Oc1c(N=Nc2ccccn2)ccc2ccccc12	none (no result: Mac1 fbg enh, CD11b adhes inh)
CC(=O)N1c2c(cc(Br)cc2S(=O)(=O)NCC2COc3ccccc3O2)CC1C (stereo unspecified)	CYP2C19 inhib 65.0 (no result: Mac1 fbg enh, CD11b adhes inh)
COc1ccccc1CN(Cc1nc2ccccc2c(=O)[nH]1)C(=O)Nc1ccccc1	none
Cc1cc(/C=N/NC(=O)c2ccc(CN3CCOCC3)cc2)c(C)n1-c1ccccc1	none
COc1cc(-c2nnc3sc(C4CCCCC4)nn23)cc(OC)c1OC	CYP2C19 inhib 75, CYP2C9 inh 77
CCOC(=O)N1CCC(c2cc(=O)n3[nH]ccc3n2)CC1	CYP2C9 inh 59
O=C(Nc1ccc(N2CCOCC2)cc1)c1cn2ccccc2n1	CYP2C19 inhib 60 (no result: Mac1 fbg enh, CD11b adhes inh)
COC(=O)C1=C(CN2CCc3ccccc32)NC(=O)NC1c1cc(C)ccc1C (stereo unspecified)	none
Cc1cc(SCC(N)=O)nc(SCC(=O)c2ccccc2)n1	none
COc1ccc(N(C(=O)c2ccco2)S(=O)(=O)c2cc(OC)ccc2OC)cc1	CYP2C9 inh 72.5
COc1cccc(C2CC(c3cccc(Br)c3)n3ncnc3N2)c1 (stereo unspecified)	CYP2C19 inhib 64
Cc1ccc2c(C)c(C(=O)N(Cc3cccs3)C3CCS(=O)(=O)C3)oc2c1 (stereo unspecified)	none
Cc1ccc(S(=O)(=O)N2CCCC(C(=O)NCC3COCCO3)C2)cc1 (stereo unspecified)	none
N#Cc1nc(-c2ccccc2Cl)oc1NCc1ccco1	CYP2C19 inhib 63.8, CYP2C9 inh 82.6 (no result: Mac1 fbg enh, CD11b adhes inh)
COc1cccc(NC(=O)Cc2c(C(=O)O)[nH]c3ccccc23)c1	none (no result: Mac1 fbg enh, CD11b adhes inh)
O=C(Cn1ncc2c(=O)oc3ccccc3c21)NCCCN1CCCC1=O	CYP2C19 inhib 80
O=C1CCC(/C=C/c2ccccc2)=NN1Cc1ccc(Cl)c(Cl)c1	CYP2C9 inh 73
Cc1ccc(CNC(=O)CCOc2ccc(C(C)(C)C)cc2)cc1	none
CN(C(=O)c1cccnc1)c1nc(-c2ccccc2)cs1	none
CCC(C)N(C(=O)COC(=O)Cc1n[nH]c(=O)c2ccccc12)C1CCS(=O)(=O)C1 (stereo unspecified)	none
COC(=O)c1ccccc1NC(=O)CCS(=O)(=O)c1ccc(Br)s1	CYP2C19 inhib 62
O=C(NCCCn1ccnc1)c1cc(C2CC2)on1	CYP2C19 inhib 85, CYP2C9 inh 59
COc1cccc(N2CCN(CC(=O)c3c[nH]c4ccc(OC)cc34)CC2C)c1 (stereo unspecified)	CYP2C9 inh 50
CC(=O)NCCn1c(SCC(=O)NCCC2=CCCCC2)nc2ccccc2c1=O	none
CCCC(=O)NC(C)c1nc2ccccc2n1C(C)C (stereo unspecified)	none
CCOC(=O)c1c(-c2ccc(C)o2)csc1NC(=O)CN1CCOCC1	CYP2C19 inhib 54, CYP2C9 inh 72
O=S(=O)(NCC1CCCO1)c1cc(Cl)ccc1Cl (stereo unspecified)	CYP2C19 inhib 66
Nn1c(CN2CCCCC2)nc2ccccc2c1=O	none
COc1cccc(CNc2nn[nH]n2)c1OC	none
COc1ccc(N(C(=O)c2ccco2)S(=O)(=O)c2cccc([N+](=O)[O-])c2)cc1	none
CN(C1CCCCC1)S(=O)(=O)c1ccc(NC(=S)NC(=O)c2cccs2)cc1	none (no result: Mac1 fbg enh, CD11b adhes inh)
CCCCNC(=S)NNC(=O)c1csc2ccccc12	CYP2C19 inhib 62
Cn1c(=O)n(Cc2ccccc2)c2ccccc21	none
CCOC(=O)N1CCN(C(=O)Cn2ncn3nc(-c4cccs4)cc3c2=O)CC1	none (no result: Mac1 fbg enh, CD11b adhes inh)
CC1CCCC(NC(=O)CSc2ncccc2C(=O)O)C1C (stereo unspecified)	none
CC(=O)N1CCC2(CC1)C(C#N)=C(N)OC1=C2C(=O)CC(C)(C)C1	none (no result: Mac1 fbg enh, CD11b adhes inh)
O=C(CNC(=O)c1cccs1)NCCN1CCN(c2ccccc2F)CC1	none
COC(=O)c1ccccc1NC(=S)NC(=O)C1CC1	CYP2C19 inhib 52
CCOC(=O)C(NC(=O)Nc1ccc(F)cc1)(OCC)C(F)(F)F (stereo unspecified)	CYP2C19 inhib 50
O=c1ccn(Cc2ccccc2)c(=O)n1Cc1ccccc1	CYP2C19 inhib 78
